# Data reported in the supplement of paper PMC8728848.
# This is one part of a sample in which the strongest signals are shown more often than they occur.
# B1: LysMD3 (Homo sapiens), Q7Z3D4 (protein)
# chain: MAGRHQNRSFPLPGVQSSGQVHAFGNCSDSDILEEDAEVYELRSRGKEKVRRSTSRDRLDDIIVLTKDIQEGDTLNAIALQYCCTVADIKRVNNLISDQDFFALRSIKIPVKKFSSLTETLCPPKGRQTSRHSSVQYSSEQQEILPANDSLAYSDSAGSFLKEVDRDIEQIVKCTDNKRENLNEVVSALTAQQMRFEPDNKNTQRKDPYYGADWGIG
# Experiments:
# Test in all cases: glycan array binding signal (z-score within array); higher = stronger binding
# Conditions in all cases: glycan notation: IUPAC condensed, linker removed
# [1] = target: Fuc(a1-2)Gal(b1-3)GalNAc(b1-3)Gal(a1-4)Gal(b1-4)Glc
# Procedure, shortened: (§1)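 The binding signal is a Z-score computed within each array. Data were drawn from 3228 arrays in the Consortium for Functional Glycomics database, restricted to those with a known protein sequence. Scores were averaged over arrays of the same protein sequence at different concentrations or buffers, and over linkers, and negative values can be taken as non-binding.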
# [2] = target: Fuc(a1-2)Gal(b1-3)GlcNAc(b1-3)GalNAc
# Procedure, shortened: as §1
# [3] = target: Fuc(a1-2)Gal(b1-3)[Fuc(a1-4)]GlcNAc(b1-2)Man(a1-3)[Fuc(a1-2)Gal(b1-3)[Fuc(a1-4)]GlcNAc(b1-2)Man(a1-6)]Man(b1-4)GlcNAc(b1-4)[Fuc(a1-6)]GlcNAc(b1-4)[Fuc(a1-6)]GlcNAc
# Procedure, shortened: as §1
# [4] = target: Fuc(a1-2)Gal(b1-4)[Fuc(a1-3)]GlcNAc(b1-2)Man(a1-3)[Fuc(a1-2)Gal(b1-4)[Fuc(a1-3)]GlcNAc(b1-2)Man(a1-6)]Man(b1-4)GlcNAc(b1-4)[Fuc(a1-6)]GlcNAc
# Procedure, shortened: as §1
# [5] = target: Fuc(a1-2)[Gal(a1-4)]Gal(b1-4)GlcNAc
# Procedure, shortened: as §1
# [6] = target: Fuc(a1-3)[Gal3S(b1-4)]GlcNAc
# Procedure, shortened: as §1
# [7] = target: Fuc(a1-4)GlcNAc
# Procedure, shortened: as §1
# [8] = target: Gal(a1-3)Gal(b1-4)[Fuc(a1-3)]GlcNAc
# Procedure, shortened: as §1
# [9] = target: Gal(a1-4)GlcNAc
# Procedure, shortened: as §1
# [10] = target: Gal(b1-3)Gal
# Procedure, shortened: as §1
# [11] = target: Gal(b1-3)GlcNAc(b1-2)Man
# Procedure, shortened: as §1
# [12] = target: Gal(b1-3)GlcNAc(b1-3)Gal(b1-4)[Fuc(a1-3)]GlcNAc
# Procedure, shortened: as §1
# [13] = target: Gal(b1-3)GlcNAc(b1-3)Gal(b1-4)[Fuc(a1-3)]GlcNAc(b1-6)[Gal(b1-3)GlcNAc(b1-3)]Gal(b1-4)Glc
# Procedure, shortened: as §1
# [14] = target: Gal(b1-4)Glc
# Procedure, shortened: as §1
# [15] = target: Gal(b1-4)GlcNAc(b1-3)Gal(b1-4)GlcNAc(b1-3)GalNAc
# Procedure, shortened: as §1
# [16] = target: Gal(b1-4)GlcNAc(b1-3)GalNAc
# Procedure, shortened: as §1
# [17] = target: Gal3S(b1-4)GlcNAc
# Procedure, shortened: as §1
# [18] = target: Gal3S(b1-4)[Fuc(a1-3)]GlcNAc
# Procedure, shortened: as §1
# [19] = target: GalNAc(a1-3)Gal
# Procedure, shortened: as §1
# [20] = target: GalNAc(b1-3)GalNAc
# Procedure, shortened: as §1
# [21] = target: GalNAc(b1-3)GlcNAc
# Procedure, shortened: as §1
# [22] = target: GalNAc3S(b1-4)[Fuc(a1-3)]GlcNAc
# Procedure, shortened: as §1
# [23] = target: GlcNAc(a1-4)Gal(b1-3)GlcNAc
# Procedure, shortened: as §1
# [24] = target: GlcNAc(b1-3)Gal(b1-3)GalNAc
# Procedure, shortened: as §1
# [25] = target: GlcNAc(b1-3)Gal(b1-4)Glc
# Procedure, shortened: as §1
# [26] = target: GlcNAc(b1-3)Gal(b1-4)GlcNAc(b1-2)Man(a1-3)[GlcNAc(b1-3)Gal(b1-4)GlcNAc(b1-2)Man(a1-6)]Man(b1-4)GlcNAc(b1-4)[Fuc(a1-6)]GlcNAc
# Procedure, shortened: as §1
# [27] = target: GlcNAc(b1-3)Gal(b1-4)GlcNAc(b1-3)Gal(b1-4)GlcNAc(b1-2)Man(a1-3)[GlcNAc(b1-3)Gal(b1-4)GlcNAc(b1-3)Gal(b1-4)GlcNAc(b1-2)Man(a1-6)]Man(b1-4)GlcNAc(b1-4)[Fuc(a1-6)]GlcNAc
# Procedure, shortened: as §1
# [28] = target: GlcNAc(b1-3)Gal(b1-4)GlcNAc(b1-3)Gal(b1-4)GlcNAc(b1-2)[GlcNAc(b1-3)Gal(b1-4)GlcNAc(b1-3)Gal(b1-4)GlcNAc(b1-6)]Man(a1-6)[GlcNAc(b1-3)Gal(b1-4)GlcNAc(b1-3)Gal(b1-4)GlcNAc(b1-2)Man(a1-3)]Man(b1-4)GlcNAc(b1-4)[Fuc(a1-6)]GlcNAc
# Procedure, shortened: as §1
# [29] = target: GlcNAc(b1-3)Gal(b1-4)GlcNAc(b1-3)Gal(b1-4)GlcNAc(b1-3)Gal(b1-4)GlcNAc(b1-2)Man(a1-3)[GlcNAc(b1-3)Gal(b1-4)GlcNAc(b1-3)Gal(b1-4)GlcNAc(b1-3)Gal(b1-4)GlcNAc(b1-2)Man(a1-6)]Man(b1-4)GlcNAc(b1-4)[Fuc(a1-6)]GlcNAc
# Procedure, shortened: as §1
# [30] = target: GlcNAc(b1-3)Gal(b1-4)GlcNAc(b1-3)Gal(b1-4)GlcNAc(b1-3)Gal(b1-4)GlcNAc(b1-2)[GlcNAc(b1-3)Gal(b1-4)GlcNAc(b1-3)Gal(b1-4)GlcNAc(b1-3)Gal(b1-4)GlcNAc(b1-6)]Man(a1-6)[GlcNAc(b1-3)Gal(b1-4)GlcNAc(b1-3)Gal(b1-4)GlcNAc(b1-3)Gal(b1-4)GlcNAc(b1-2)Man(a1-3)]Man(b1-4)GlcNAc(b1-4)[Fuc(a1-6)]GlcNAc
# Procedure, shortened: as §1
# [31] = target: GlcNAc(b1-3)GalNAc
# Procedure, shortened: as §1
# [32] = target: GlcNAc(b1-4)[GlcNAc(b1-6)]GalNAc
# Procedure, shortened: as §1
# [33] = target: GlcNAc(b1-6)GalNAc
# Procedure, shortened: as §1
# [34] = target: Man(a1-2)Man(a1-3)[Man(a1-2)Man(a1-6)]Man(a1-6)[Man(a1-2)Man(a1-2)Man(a1-3)]Man
# Procedure, shortened: as §1
# [35] = target: Man(a1-2)Man(a1-6)[Man(a1-3)]Man(a1-6)[Man(a1-2)Man(a1-2)Man(a1-3)]Man(b1-4)GlcNAc(b1-4)GlcNAc
# Procedure, shortened: as §1
# [36] = target: Man(a1-3)[Man(a1-6)]Man(a1-6)[Man(a1-3)]Man(b1-4)GlcNAc(b1-4)GlcNAc
# Procedure, shortened: as §1
# [37] = target: Man(a1-3)[Man(a1-6)]Man(b1-4)GlcNAc(b1-4)GlcNAc
# Procedure, shortened: as §1
# [38] = target: Neu5Ac(a2-3)Gal(b1-3)GlcNAc
# Procedure, shortened: as §1
# [39] = target: Neu5Ac(a2-3)Gal(b1-3)GlcNAc(b1-2)[Neu5Ac(a2-3)Gal(b1-3)GlcNAc(b1-4)]Man(a1-6)[Neu5Ac(a2-3)Gal(b1-3)GlcNAc(b1-2)Man(a1-3)]Man(b1-4)GlcNAc(b1-4)GlcNAc
# Procedure, shortened: as §1
# [40] = target: Neu5Ac(a2-3)Gal(b1-4)GlcNAc(b1-2)Man
# Procedure, shortened: as §1
# [41] = target: Neu5Ac(a2-3)Gal(b1-4)GlcNAc(b1-2)Man(a1-3)[Neu5Ac(a2-6)Gal(b1-4)GlcNAc(b1-2)Man(a1-6)]Man(b1-4)GlcNAc(b1-4)GlcNAc
# Procedure, shortened: as §1
# [42] = target: Neu5Ac(a2-3)Gal(b1-4)GlcNAc(b1-3)Gal(b1-4)GlcNAc(b1-6)[Gal(b1-3)]GalNAc
# Procedure, shortened: as §1
# [43] = target: Neu5Ac(a2-3)Gal(b1-4)GlcNAc(b1-6)[Neu5Ac(a2-3)Gal(b1-3)]GalNAc
# Procedure, shortened: as §1
# [44] = target: Neu5Ac(a2-3)Gal6S(b1-4)[Fuc(a1-3)]GlcNAc
# Procedure, shortened: as §1
# [45] = target: Neu5Ac(a2-6)Gal(b1-4)GlcNAc
# Procedure, shortened: as §1
# [46] = target: Neu5Ac(a2-6)Gal(b1-4)GlcNAc(b1-2)Man(a1-3)[Man(a1-6)]Man(b1-4)GlcNAc(b1-4)GlcNAc
# Procedure, shortened: as §1
# [47] = target: Neu5Ac(a2-6)Gal(b1-4)GlcNAc(b1-2)Man(a1-3)[Neu5Ac(a2-3)Gal(b1-4)GlcNAc(b1-2)Man(a1-6)]Man(b1-4)GlcNAc(b1-4)GlcNAc
# Procedure, shortened: as §1
# [48] = target: Neu5Ac(a2-8)Neu5Ac(a2-3)Gal(b1-3)GalNAc(b1-4)[Neu5Ac(a2-8)Neu5Ac(a2-3)]Gal(b1-4)Glc
# Procedure, shortened: as §1
# [49] = target: Neu5Gc(a2-3)Gal(b1-3)[Fuc(a1-4)]GlcNAc
# Procedure, shortened: as §1
# [50] = target: Neu5Gc(a2-3)Gal(b1-4)GlcNAc
# Procedure, shortened: as §1
# [51] = target: Neu5Gc(a2-3)Gal(b1-4)[Fuc(a1-3)]GlcNAc
# Procedure, shortened: as §1
binder,measurement,setting,value
B1,glycan array binding signal (z-score),[1],0.086
same,glycan array binding signal (z-score),[2],0.587
same,glycan array binding signal (z-score),[3],0.341
same,glycan array binding signal (z-score),[4],1.97
same,glycan array binding signal (z-score),[5],2.84
same,glycan array binding signal (z-score),[6],-0.081
same,glycan array binding signal (z-score),[7],0.681
same,glycan array binding signal (z-score),[8],0.873
same,glycan array binding signal (z-score),[9],0.113
same,glycan array binding signal (z-score),[10],0.706
same,glycan array binding signal (z-score),[11],1.23
same,glycan array binding signal (z-score),[12],2.15
same,glycan array binding signal (z-score),[13],-0.547
same,glycan array binding signal (z-score),[14],-0.555
same,glycan array binding signal (z-score),[15],-0.073
same,glycan array binding signal (z-score),[16],0.375
same,glycan array binding signal (z-score),[17],-0.699
same,glycan array binding signal (z-score),[18],0.294
same,glycan array binding signal (z-score),[19],0.335
same,glycan array binding signal (z-score),[20],1.67
same,glycan array binding signal (z-score),[21],1.85
same,glycan array binding signal (z-score),[22],-0.424
same,glycan array binding signal (z-score),[23],0.45
same,glycan array binding signal (z-score),[24],1.5
same,glycan array binding signal (z-score),[25],0.983
same,glycan array binding signal (z-score),[26],1.83
same,glycan array binding signal (z-score),[27],1.8
same,glycan array binding signal (z-score),[28],1.87
same,glycan array binding signal (z-score),[29],1.68
same,glycan array binding signal (z-score),[30],2.41
same,glycan array binding signal (z-score),[31],-0.639
same,glycan array binding signal (z-score),[32],0.46
same,glycan array binding signal (z-score),[33],0.427
same,glycan array binding signal (z-score),[34],0.422
same,glycan array binding signal (z-score),[35],-0.445
same,glycan array binding signal (z-score),[36],-0.113
same,glycan array binding signal (z-score),[37],-0.343
same,glycan array binding signal (z-score),[38],-0.413
same,glycan array binding signal (z-score),[39],-0.094
same,glycan array binding signal (z-score),[40],-0.604
same,glycan array binding signal (z-score),[41],0.582
same,glycan array binding signal (z-score),[42],-0.924
same,glycan array binding signal (z-score),[43],-0.226
same,glycan array binding signal (z-score),[44],-0.291
same,glycan array binding signal (z-score),[45],-0.353
same,glycan array binding signal (z-score),[46],-1.15
same,glycan array binding signal (z-score),[47],-0.438
same,glycan array binding signal (z-score),[48],1.66
same,glycan array binding signal (z-score),[49],-0.44
same,glycan array binding signal (z-score),[50],-0.032
same,glycan array binding signal (z-score),[51],-0.174
